This is one part of a sample in which hits are shown more often than they occur. How many sequences the whole screen found active is unknown.
What follows are sequences tested on T1, Caupolican (Caup) homeodomain DNA-binding domain (assay: PBM E-score (8-mer, recovered from the published 9-mer minima) (E-score (dimensionless, -0.5 to 0.5)); Drosophila protein; higher = stronger relative binding preference, active = 0.31 or more).
T1 sequence: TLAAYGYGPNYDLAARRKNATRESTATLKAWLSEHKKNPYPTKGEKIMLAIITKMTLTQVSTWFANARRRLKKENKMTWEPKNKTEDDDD
How it was run: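 An enrichment score, with higher meaning stronger, expresses relative binding preference for each short DNA word. The protein used was Caup's homeodomain DNA-binding domain (residues 214-303), produced by in vitro transcription and translation and tested at 100 nM on custom-designed protein binding microarrays. The 8-mer values were recovered from published 9-mer scores, each equal to the lower of its two constituent 8-mer scores.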

Sequence	PBM E-score
AAAACGTG	0.0311 (inactive)
ATCAACAA	0.289 (inactive)
CGTAACAA	0.243 (inactive)
CTATCAGA	-0.0505 (inactive)
AGATGTCC	0.234 (inactive)
CTGTTATC	0.103 (inactive)
CAACACGA	0.267 (inactive)
GCATTACA	0.267 (inactive)
CATCTTAG	0.0142 (inactive)
CTCTTGTA	0.299 (inactive)
CGCTTGTC	0.272 (inactive)
GAACACAA	0.317 (active)
AATGTAAC	0.295 (inactive)
CGCGTACC	-0.0687 (inactive)
GACATGCC	0.35 (active)
ATATACTG	0.156 (inactive)
AAACATGC	0.342 (active)
ATGTGTGG	0.0766 (inactive)
CCACATGC	0.0879 (inactive)
CGTAAAAC	-0.0282 (inactive)
CTGAACAC	0.235 (inactive)
AGTTACAC	0.303 (inactive)
CCATCATA	0.02 (inactive)

Sequence	PBM E-score
CATCTAAG	-0.0746 (inactive)
AGCGGGGG	-0.28 (inactive)
AACACATA	0.323 (active)
GAGATGCA	-0.024 (inactive)
GAACAATA	0.166 (inactive)
AGACATGG	0.329 (active)
ACCACCAC	0.0458 (inactive)
AACTACAG	0.177 (inactive)
GATATGAC	0.0792 (inactive)
ACCGGCGA	-0.156 (inactive)
ATGTCGTA	0.337 (active)
AATCGTGT	0.324 (active)
AACCCGCA	-0.135 (inactive)
AGGTGGCC	-0.286 (inactive)
AACATCTT	0.246 (inactive)
GATTTTAC	0.156 (inactive)
CGTGTAGC	0.276 (inactive)
ACCGGTTA	-0.00609 (inactive)
GCTTGTTA	0.315 (active)
CACTCCCC	-0.125 (inactive)
CCATATTA	0.105 (inactive)
AATACATT	0.225 (inactive)
ATTGTACA	0.417 (active)

Sequence	PBM E-score
TAAATATA	0.187 (inactive)
ATAGTACC	0.134 (inactive)
ATGTATAC	0.356 (active)
ACTCCGAG	-0.0336 (inactive)
ACAGTTTG	0.0438 (inactive)
ATACAAGG	0.283 (inactive)
ATGACATG	0.422 (active)
AGTAACGA	0.107 (inactive)
CAACTTGA	0.0844 (inactive)
AGCATGAT	0.197 (inactive)
ACTAGAGC	-0.0268 (inactive)
ATTTCCTG	0.0432 (inactive)
ATGTTGTC	0.424 (active)
GCGTTACA	0.198 (inactive)
AGTTCAAC	0.0449 (inactive)
AGCACTGA	-0.0101 (inactive)
GGTGTAAA	0.24 (inactive)
GATTACAC	0.318 (active)
GGATATCA	0.0642 (inactive)
GAGTACAA	0.262 (inactive)
CTACATGA	0.36 (active)
GTAGTACA	0.346 (active)
CGCAGGAA	-0.134 (inactive)

Sequence	PBM E-score
ATGCCTCA	-0.045 (inactive)
CCCATAGG	-0.163 (inactive)
ACATATCG	0.238 (inactive)
CACTTGTA	0.318 (active)
AGACATCA	0.197 (inactive)
GCATGTAC	0.413 (active)
GTTGTTTA	0.343 (active)
ACTAGATG	0.121 (inactive)
CATTCATA	0.179 (inactive)
GGTCTCCA	-0.147 (inactive)
AGCGTCTA	-0.0661 (inactive)
GGGCTTTA	-0.186 (inactive)
TATAGAAA	0.118 (inactive)
ACCGCGGA	-0.137 (inactive)
AGGAGTTG	0.0303 (inactive)
AGCCCACT	-0.166 (inactive)
GATTGTCA	0.13 (inactive)
CGTACCAA	0.0356 (inactive)
TCTGTTAA	0.173 (inactive)
GAGGTTGC	-0.184 (inactive)
GAATACAC	0.25 (inactive)
GTGTATAA	0.202 (inactive)
ATGGTACC	0.0486 (inactive)

Sequence	PBM E-score
GAGATGTA	0.329 (active)
CAGGCCTC	-0.158 (inactive)
GACATAAC	0.325 (active)
CTGTTAAC	0.117 (inactive)
GATATGAA	0.0673 (inactive)
GTACATAC	0.307 (inactive)
GATCGGCA	-0.0784 (inactive)
CTATTTAA	-0.0109 (inactive)
GTTTAGAA	0.121 (inactive)
TGTTAACA	0.371 (active)
TATACAAA	0.264 (inactive)
CATGTTCA	0.396 (active)
ATGAACAT	0.326 (active)
CAATGTCG	0.227 (inactive)
ACAACACG	0.387 (active)
ATACACGC	0.275 (inactive)
AGGTATAA	0.0486 (inactive)
CGGGAAAA	-0.0322 (inactive)
ACTTACAT	0.339 (active)
AGGACATG	0.38 (active)
ACATGTCT	0.417 (active)
GTGTTTTA	0.213 (inactive)
GTTCCCAA	-0.045 (inactive)

Sequence	PBM E-score
GCAACAAC	0.205 (inactive)
TTCAACAA	0.299 (inactive)
GCTTAAAA	-0.0795 (inactive)
ACATGTGA	0.312 (active)
ATCATGGA	0.00242 (inactive)
ACCCCTCG	-0.218 (inactive)
AAGTCTGT	0.139 (inactive)
AACATGGT	0.37 (active)
AGTATCTG	0.00127 (inactive)
AAAACATG	0.419 (active)
ATTAGAGG	-0.11 (inactive)
TACAAGTA	≥ 0.407 (active)
ATACTACA	0.364 (active)
TATGTAGA	0.226 (inactive)
ACAGTTCA	0.0978 (inactive)
AATGACAT	0.298 (inactive)
GCTAGGCC	-0.238 (inactive)
AGAAAGCA	0.0369 (inactive)
AATATACT	0.155 (inactive)
CTGCATGA	-0.0538 (inactive)
ATTATCAG	0.0887 (inactive)
ATCGTGCA	0.127 (inactive)
CTTGTCGA	0.303 (inactive)

Sequence	PBM E-score
GGCAGAGA	-0.188 (inactive)
ACTCGGGA	-0.117 (inactive)
ATCGAAAC	-0.0231 (inactive)
TATGTACA	0.427 (active)
CTTACAAC	0.333 (active)
AACATAGT	0.287 (inactive)
GCACACCC	-0.143 (inactive)
AGTACGGA	-0.0156 (inactive)
AGCGGCGG	-0.225 (inactive)
CTGTATAA	0.186 (inactive)
ATGGCGTA	0.002 (inactive)
ACCAGCTG	-0.0781 (inactive)
ATCCGCGG	-0.111 (inactive)
GGACCCAC	-0.208 (inactive)
ATGACATA	0.379 (active)
GACACGTA	0.348 (active)
CCAGACAC	0.05 (inactive)
AAACATTG	0.183 (inactive)
AGATTTGA	0.0967 (inactive)

— the supplement of paper PMC3724861
